Data: PubChem BioAssay (NCATS)
Records with an inconclusive call do not appear. Unmarked numbers belong to inactive results. Activity calls are given as the source filed them. The call rests on the fitted dose curve; in most records, active means well fitted inhibition curve with a large enough effect; inconclusive means small, poorly fitted or top-dose-only effect; inactive means no such curve, though single readings can be large or run the other way.

These molecules were tested on Zika virus NS2B-NS3 protease (unlinked complex) (assay: Primary screen GU Rhodamine qHTS for Zika virus inhibitors: Unlinked NS2B-NS3 protease assay (AID 1347159; further: nearly all actives have a fitted effect of over 60% in size)). Settings: Recombinant ZIKV NS2B-NS3 protease, Rhodamine110 substrate fluorescence; series mostly up to 107 µM; activity change, negative = inhibition: at the top concentration.
In short: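 Enzyme 25 nM in Tris-HCl pH 8.0 + 0.01% Tween 20; compounds up to 114 microM, 15 min RT dark; + Rhod110 substrate 1.5 microM; read t0 and 15 min; delta fluorescence → % inhibition → 4-parameter Hill fit.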
On the % scale 0 is the no-effect control and ±100 the full control effect; potency means the concentration at half of the fitted maximal effect.

Row | SMILES | activity change, negative = inhibition | Potency
1 | CC(C)S(=O)(=O)c1ccc2nccc(Nc3ccc4scnc4c3)c2c1 | 7.12% | 
2 | C=C(C)C(=O)OC1CC(CO)CCC/C(CO)=C/C2OC(=O)C(=C)C21 (stereo not drawn) | 20.6% | 
3 | OC[C@H]1O[C@@H](OC/C=C/c2ccc(O)cc2)[C@H](O)[C@@H](O)[C@@H]1O | -3.25% | 
4 | CN(C)N(C)C(=O)[C@@]1(Cc2ccccc2)CCCN(C(=O)[C@@H](Cc2c[nH]c3ccccc23)NC(=O)C(C)(C)N)C1 | -0.626% | 
5 | CC(C)(O)C(=O)N1CCN(c2ccc(C(F)(F)F)c(C3=C(c4c[nH]c5ccccc45)C(=O)NC3=O)c2)CC1 | 3.11% | 
6 | N#Cc1ccc(COc2ccc(-c3cccc4nc(NC(=O)C5CC5)nn34)cc2)cn1 | -19.5% | 
7 | C=C(C)C(=O)O[C@H]1C[C@@](C)(O)C2(O)CCC(C)(/C=C3/OC(=O)C(COC)=C31)O2 (stereo partly drawn) | -9.09% | 
8 | Cc1cc(C)cc(-c2cnc3cc(Cl)c(-c4cccc(O)c4)cc3c2OCCCN)c1 | 227% | 
9 | CC(=O)OC/C(=C/C(=O)O)CC[C@@H]1C(C=O)=CC[C@@H]2C(C)(C)CCC[C@@]12C |  | 10 µM (active)
10 | O=[N+]([O-])c1cn2c(n1)OC[C@@H](OCc1ccc(-c3ccc(OC(F)(F)F)cc3)nc1)C2 | -9.75% | 
11 | CCN(CCNC(=O)Nc1ccccc1Br)c1cccc(C)c1 | 0% | 
12 | COc1ccc(C2Oc3c(OC)cc(CCCO)cc3C2COC2OC(CO)C(O)C(O)C2O)cc1OC (stereo not drawn) | -23.1% [at 57.1 µM] | 
13 | Cc1nc2c(C(F)(F)F)cccc2nc1-c1ccc(-c2cccc(S(C)(=O)=O)c2)cc1 | 2.36% | 
14 | O=C(NCCN1CCN(c2cccc3ccc(O)cc23)CC1)c1ccc(F)cc1 | 86.6% | 
15 | CN1CCN(Cc2ccc(NC(=O)Cc3ccc(Oc4cc(NC(=O)C5CC5)ncn4)cc3)cc2C(F)(F)F)CC1 | 114% | 
16 | NC(=O)c1cccc2[nH]c(-c3ccc(C4CCCN4)cc3F)nc12 (stereo not drawn) | 8.85% | 
17 | CCCC(CCC)C(=O)NCc1ccc2c(cnn2-c2ccccc2OC)c1 | -15.6% | 
18 | C=C1C(=O)O[C@@H]2C=C(COC(C)=O)CC/C=C(\CO)CC[C@@H]12 | 6.77% | 
19 | COc1ccc([C@H](Cc2ccncc2)c2ccccc2)cc1OC1CCCC1 | -9.83% | 
20 | COc1cc2nc(N3CCN(C(=O)c4ccco4)C4CCCCC43)nc(N)c2cc1OC (stereo not drawn) | -10.6% | 

Row | SMILES | activity change, negative = inhibition | Potency
21 | c1ccc(-c2cnn3cc(-c4ccc(OCCN5CCOCC5)cc4)cnc23)cc1 | -18.5% | 
22 | Cc1ccc(F)cc1S(=O)(=O)N[C@@H]1CCN(Cc2ccc(OC(C)C)cc2)C1 | 56.2% | 
23 | O=C(NCCCNC(=O)c1ccc[nH]c1=O)c1cc(-c2ccccc2)on1 | -24.9% | 
24 | CC(=O)Nc1cccc(-c2csc(Nc3cc(C)ccn3)n2)c1 | 0% | 
25 | C=C1C(=O)O[C@@H]2C[C@]3(C)[C@@H](CCC(C)O)[C@@H]3C[C@H]12 (stereo partly drawn) | 24.5% | 
26 | COc1ccc(CCCN2CCC(COC(c3ccccc3)c3ccccc3)CC2)cc1 | 86.2% | 
27 | CN(C)C(=O)Nc1cc(-c2ccccc2)ccc1N(C)C | 0% | 
28 | N#Cc1ccc2ncnc(NCCc3ccccc3)c2c1 | 4.49% | 
29 | COc1ccc(C#Cc2ccc(C(=O)N3CCC[C@@H](O)C3)c(F)c2)cc1 | -1.21% | 
30 | COc1ccc(C2(N(C)C(=O)c3ccc(NC(=O)c4ccco4)cc3)CCOCC2)cc1 | 14.2% | 
31 | Cn1ncc(Cl)c1-c1cc(C(=O)NC(CN)Cc2ccc(F)c(F)c2)oc1Cl (stereo not drawn) | 123% | 
32 | O=S(=O)(Nc1ccccc1N1CCCCC1)c1ccc(Cl)s1 | -9.59% | 
33 | CC(=O)O[C@@H]1[C@H](O[C@@H]2O[C@@H](CO)[C@H](O)[C@H]2O)[C@@H](O[C@@H]2O[C@@H](C)[C@H](O[C@@H]3OC[C@@H](O)[C@H](O)[C@H]3O)[C@@H](O)[C@H]2O)[C@H](OC(=O)[C@]23CCC(C)(C)C[C@H]2C2=CCC4[C@@]5(C)CC[C@H](O[C@@H]6O[C@H](C(=O)O)[C@@H](O)[C@H](O)[C@H]6O[C@@H]6O[C@H](CO)[C@H](O)[C@H](O)[C@H]6O)[C@@](C)(C=O)C5CC[C@@]4(C)[C@]2(C)C[C@H]3O)O[C@@H]1C (stereo partly drawn) | 1.92% [at 19.1 µM] | 
34 | Fc1ccc(N2CCN(CCC3OCCc4ccccc43)CC2)cc1 (stereo not drawn) | 35.9% | 
35 | CC(=O)C=C=C1C(C)(C)CC(O)CC1(C)O[C@@H]1O[C@H](CO[C@H]2OC[C@](O)(CO)[C@H]2O)[C@@H](O)[C@H](O)[C@H]1O (stereo partly drawn) |  | 20 µM (active)
36 | Cc1ccc(N2CCN(S(=O)(=O)N3CCCCC3)CC2)c(C)c1 | -13.1% | 
37 | CCNC(=O)Nc1ccc(-c2nc3c(c(N4CCOCC4C)n2)CCN(C2COC2)C3)cc1 (stereo not drawn) | -0.893% | 
38 | COc1ccc(S(=O)(=O)n2cnc3cc(C)c(C)cc32)cc1 | -12.7% | 
39 | O=C(c1c(F)ccc(NS(=O)(=O)N2CC[C@@H](F)C2)c1F)c1c[nH]c2ncc(-c3cnc(C4CC4)nc3)cc12 | 0% | 

The molecules below were run on Zika virus NS2B-NS3 protease (linked construct) (assay: Primary screen NINDS Rhodamine qHTS for Zika virus inhibitors (AID 1347160; further: nearly all actives have a fitted effect of over 55% in size)). Settings: purified NS2B-NS3 protease, Rhodamine110 substrate fluorescence; series mostly up to 57.1 µM; activity change, negative = inhibition: at the top concentration.
In short: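 Enzyme (25 nM, linked NS2B-NS3) was preincubated 15 min with compound in 10 mM Tris-HCl pH 8.0, 0.01% Tween 20. Rhodamine110 substrate (1.5 microM) was then added and fluorescence read at start and after 15 min.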

Row | SMILES | activity change, negative = inhibition | outcome | Potency
40 | CC(C)S(=O)(=O)c1ccc2nccc(Nc3ccc4scnc4c3)c2c1 | -2.35% |  | 
41 | C=C(C)C(=O)OC1CC(CO)CCC/C(CO)=C/C2OC(=O)C(=C)C21 (stereo not drawn) | 28.7% [at 33.1 µM] |  | 
42 | OC[C@H]1O[C@@H](OC/C=C/c2ccc(O)cc2)[C@H](O)[C@@H](O)[C@@H]1O |  | inactive [at 33.1 µM] | 
43 | CN(C)N(C)C(=O)[C@@]1(Cc2ccccc2)CCCN(C(=O)[C@@H](Cc2c[nH]c3ccccc23)NC(=O)C(C)(C)N)C1 | 12.7% |  | 
44 | CC(C)(O)C(=O)N1CCN(c2ccc(C(F)(F)F)c(C3=C(c4c[nH]c5ccccc45)C(=O)NC3=O)c2)CC1 | 33.1% |  | 
45 | N#Cc1ccc(COc2ccc(-c3cccc4nc(NC(=O)C5CC5)nn34)cc2)cn1 | -15.4% |  | 
46 | C=C(C)C(=O)O[C@H]1C[C@@](C)(O)C2(O)CCC(C)(/C=C3/OC(=O)C(COC)=C31)O2 (stereo partly drawn) | 7.05% [at 33.1 µM] |  | 
47 | Cc1cc(C)cc(-c2cnc3cc(Cl)c(-c4cccc(O)c4)cc3c2OCCCN)c1 |  | inactive | 
48 | CC(=O)OC/C(=C/C(=O)O)CC[C@@H]1C(C=O)=CC[C@@H]2C(C)(C)CCC[C@@]12C | -3.78% [at 33.1 µM] |  | 
49 | O=[N+]([O-])c1cn2c(n1)OC[C@@H](OCc1ccc(-c3ccc(OC(F)(F)F)cc3)nc1)C2 | 11.4% |  | 
50 | CCN(CCNC(=O)Nc1ccccc1Br)c1cccc(C)c1 | -1.85% |  | 
51 | COc1ccc(C2Oc3c(OC)cc(CCCO)cc3C2COC2OC(CO)C(O)C(O)C2O)cc1OC (stereo not drawn) | -5.14% [at 33.1 µM] |  | 
52 | Cc1nc2c(C(F)(F)F)cccc2nc1-c1ccc(-c2cccc(S(C)(=O)=O)c2)cc1 | -23.6% |  | 
53 | O=C(NCCN1CCN(c2cccc3ccc(O)cc23)CC1)c1ccc(F)cc1 | 98.7% |  | 
54 | CN1CCN(Cc2ccc(NC(=O)Cc3ccc(Oc4cc(NC(=O)C5CC5)ncn4)cc3)cc2C(F)(F)F)CC1 | 107% |  | 
55 | NC(=O)c1cccc2[nH]c(-c3ccc(C4CCCN4)cc3F)nc12 (stereo not drawn) | 42.3% |  | 
56 | CCCC(CCC)C(=O)NCc1ccc2c(cnn2-c2ccccc2OC)c1 | 0.544% |  | 
57 | C=C1C(=O)O[C@@H]2C=C(COC(C)=O)CC/C=C(\CO)CC[C@@H]12 | 16.8% [at 33.1 µM] |  | 
58 | COc1ccc([C@H](Cc2ccncc2)c2ccccc2)cc1OC1CCCC1 | 24.9% |  | 
59 | COc1cc2nc(N3CCN(C(=O)c4ccco4)C4CCCCC43)nc(N)c2cc1OC (stereo not drawn) | 3.83% |  | 

Row | SMILES | activity change, negative = inhibition | outcome | Potency
60 | c1ccc(-c2cnn3cc(-c4ccc(OCCN5CCOCC5)cc4)cnc23)cc1 | 7.54% |  | 
61 | Cc1ccc(F)cc1S(=O)(=O)N[C@@H]1CCN(Cc2ccc(OC(C)C)cc2)C1 | 7.52% |  | 
62 | O=C(NCCCNC(=O)c1ccc[nH]c1=O)c1cc(-c2ccccc2)on1 | 13.4% |  | 
63 | CC(=O)Nc1cccc(-c2csc(Nc3cc(C)ccn3)n2)c1 |  | inactive | 
64 | C=C1C(=O)O[C@@H]2C[C@]3(C)[C@@H](CCC(C)O)[C@@H]3C[C@H]12 (stereo partly drawn) | -6.42% |  | 
65 | COc1ccc(CCCN2CCC(COC(c3ccccc3)c3ccccc3)CC2)cc1 |  | inactive | 
66 | CN(C)C(=O)Nc1cc(-c2ccccc2)ccc1N(C)C |  | inactive | 
67 | N#Cc1ccc2ncnc(NCCc3ccccc3)c2c1 | 4.98% |  | 
68 | COc1ccc(C#Cc2ccc(C(=O)N3CCC[C@@H](O)C3)c(F)c2)cc1 | 2.74% |  | 
69 | COc1ccc(C2(N(C)C(=O)c3ccc(NC(=O)c4ccco4)cc3)CCOCC2)cc1 |  | inactive | 
70 | Cn1ncc(Cl)c1-c1cc(C(=O)NC(CN)Cc2ccc(F)c(F)c2)oc1Cl (stereo not drawn) | 122% |  | 
71 | O=S(=O)(Nc1ccccc1N1CCCCC1)c1ccc(Cl)s1 | 3.56% |  | 
72 | CC(=O)O[C@@H]1[C@H](O[C@@H]2O[C@@H](CO)[C@H](O)[C@H]2O)[C@@H](O[C@@H]2O[C@@H](C)[C@H](O[C@@H]3OC[C@@H](O)[C@H](O)[C@H]3O)[C@@H](O)[C@H]2O)[C@H](OC(=O)[C@]23CCC(C)(C)C[C@H]2C2=CCC4[C@@]5(C)CC[C@H](O[C@@H]6O[C@H](C(=O)O)[C@@H](O)[C@H](O)[C@H]6O[C@@H]6O[C@H](CO)[C@H](O)[C@H](O)[C@H]6O)[C@@](C)(C=O)C5CC[C@@]4(C)[C@]2(C)C[C@H]3O)O[C@@H]1C (stereo partly drawn) | 10.8% [at 10.7 µM] |  | 
73 | Fc1ccc(N2CCN(CCC3OCCc4ccccc43)CC2)cc1 (stereo not drawn) | -17.5% |  | 
74 | CC(=O)C=C=C1C(C)(C)CC(O)CC1(C)O[C@@H]1O[C@H](CO[C@H]2OC[C@](O)(CO)[C@H]2O)[C@@H](O)[C@H](O)[C@H]1O (stereo partly drawn) |  |  | 11.2 µM (active)
75 | Cc1ccc(N2CCN(S(=O)(=O)N3CCCCC3)CC2)c(C)c1 | 4.78% |  | 
76 | CCNC(=O)Nc1ccc(-c2nc3c(c(N4CCOCC4C)n2)CCN(C2COC2)C3)cc1 (stereo not drawn) | 15.8% |  | 
77 | COc1ccc(S(=O)(=O)n2cnc3cc(C)c(C)cc32)cc1 | 7.45% |  | 
78 | O=C(c1c(F)ccc(NS(=O)(=O)N2CC[C@@H](F)C2)c1F)c1c[nH]c2ncc(-c3cnc(C4CC4)nc3)cc12 | -14.7% |  | 
